Measurements as given in the supplement of paper PMC6555819.

tested on: RARa:RXR (NR concentration 270 nM, RXRa partner concentration 90 nM); assay: PBM binding z-score (relative to random genomic background probes); higher = stronger binding; sequences stand for … in GC…GCGATTGACAGCGTAGAATGAAGG
Outline: (§1)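 Custom Agilent 4×180K protein-binding microarrays carried double-stranded probes, each with a 34-nt variable region. These regions held direct-repeat seeds, single-nucleotide variants, half-site ablations and random human genomic background sequences. Ligand-free nuclear receptor dimers were incubated on the arrays for 1 h, antibodies against each partner (one per run) detected binding, and scanned fluorescence was regression-normalized. Binding z-scores take the random background probes as reference.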

| Sequence | PBM binding z-score |
| --- | --- |
| CGAACTAGGTCAGAACATGACAGTGAAGGATGAT | 0.937 |
| TTACCAAGGTGAGCCGAGGTCGTTGATCCAACTC | 1.95 |
| CAAACTAGGTCACCGGAAGGTCAACGTCCGCATG | 7.37 |
| CCTACTGGGCCACGAAAAGTCATTGATTCAGTGA | -0.211 |
| AATACAGGGTCATCGTAGACCAGAGTACGCACAG | 5.09 |
| CCTTACGGGTCACTCCAGGCTATAGCATCGGAGT | 3.16 |
| CCACACAGGTGAAAGGTAACTCAGTCTGGTACGC | 1.76 |
| TCCGACAGGTGAAGGTAACTCAGGTACGCAGTCG | 0.63 |
| ATCGATAGGTCGACGAGGTGAGTATACACCGTTT | 1.6 |
| TAGCCTAGGTCATGCAGGCCAGTATAGTGTCGGC | 2.37 |
| CGTCCAACGTCAGAGAGGTCAGTGAATGCCGAGT | 2.53 |
| CCCTACGGGTCACTGACAGGTTATAGCATTTGGA | 4.28 |
| AGAATGAGGTTACCAAACATCAGGGAAACGCTTG | 1.59 |
| CCTACTGGGCCATTCAGAGGTGATTGATCATATG | 0.451 |
| CCTACCAGGCCAGGGTCACTCAAGCATTTCGCTT | 2.79 |
| CGAACTAGGTCATCCAGGACAATGAATACATTGA | 2.31 |
| ACTAGTTGGTGAGCTGAGGTCACACACAATTCGG | 4.65 |
| CGTCCAAGCTCAAAGGTCAGTGAAGAGATGACGG | 4.05 |

tested on: RARa homodimer (NR concentration 270 nM); assay: as above
Outline: as §1

| Sequence | PBM binding z-score |
| --- | --- |
| CCAACTAGGTCAGAACAGGACAGTGAAGGATGAT | 1.58 |
| CATACAGGGTCAGCTAGGCCAGAGAAGGGACGGC | 0.36 |
| TGAATGACGTTATAAGATCAGGGAACGTTGCAAA | 0.18 |
| ATCTCTCGGTAACCAAGTTCAGTGAATGCCGAAC | 0.774 |
| CCTAGCAGGCCAATCTGGGTCACCCAAGGCTTGA | -0.135 |
| GCTTGTCGATCAAGGTTAAGAAAGACTAAGCTAA | -0.654 |
| ATATGTAGGTTAAGGGTCACTCAGGTTGGTTCGC | 2.24 |
| GCTGCTAGGTTAGGTTGGTCAGCTAACGGGTACG | -0.345 |
| ATCGAAAGGTCGACGAGGTGAGTGTACACCGTTT | 0.268 |
| CAAACTAGGTCACGAAAGGTCAAGGTCGAATGAC | 3.81 |
| TAGCCTAGGTCAGATGGGGCCAGTATACGCTATA | -0.56 |
| ATCGCAAGGTCGTGAGGTGAGTATACAGAAAGGC | -0.445 |
| TAGCATAGGTCATGGGCCAGTATACCACGCGAAC | 0.528 |
| TCTGCTAGGTCAGCTGGTCAGCTAACGAGCTGCC | -1.54 |
| GCTGTTAGGTCAGGTTGGTCAGCTAACGGGTACG | 0.0798 |
| TCGGCTAGGTCAGTTGGTCAGCTAACGAGCTGCC | -0.561 |
| CCCATTAGTTGACCATAAGGGCAACCGAAGCTCG | 1.57 |
| TAGCTTAGGTCATTGGGCCAGTATAGTACGCATC | 0.063 |
| CCTTACGGGGCACTGACAGGTTATAGCATTTGGA | 0.0601 |
| TCGAGTAGGTTACCGATGGGGCATTCAGCTTTCT | -0.625 |

| Sequence | PBM binding z-score |
| --- | --- |
| TCTATTAGTTGATTAGGGCATCCGAAACAGCGGA | 1.52 |
| TCTGCTAGGTCGGTTGGTCAGCTAACGAGCTGCC | -1.53 |
| CGAACTAGGTCAGAACATGACAGTGAAGGATGAT | 0.0136 |
| TTACCAAGGTGAGCCGAGGTCGTTGATCCAACTC | -0.75 |
| CAAACTAGGTCACCGGAAGGTCAACGTCCGCATG | 2.46 |
| CCTACTGGGCCACGAAAAGTCATTGATTCAGTGA | -0.346 |
| AATACAGGGTCATCGTAGACCAGAGTACGCACAG | 1.49 |
| CCTTACGGGTCACTCCAGGCTATAGCATCGGAGT | 0.0642 |
| CCACACAGGTGAAAGGTAACTCAGTCTGGTACGC | 0.461 |
| TCCGACAGGTGAAGGTAACTCAGGTACGCAGTCG | -0.702 |
| ATCGATAGGTCGACGAGGTGAGTATACACCGTTT | 0.235 |
| TAGCCTAGGTCATGCAGGCCAGTATAGTGTCGGC | -0.161 |
| CGTCCAACGTCAGAGAGGTCAGTGAATGCCGAGT | 0.224 |
| CCCTACGGGTCACTGACAGGTTATAGCATTTGGA | 1.02 |
| AGAATGAGGTTACCAAACATCAGGGAAACGCTTG | -0.309 |
| CCTACTGGGCCATTCAGAGGTGATTGATCATATG | 0.129 |
| CCTACCAGGCCAGGGTCACTCAAGCATTTCGCTT | 0.657 |
| CGAACTAGGTCATCCAGGACAATGAATACATTGA | 0.706 |
| ACTAGTTGGTGAGCTGAGGTCACACACAATTCGG | 0.439 |
| CGTCCAAGCTCAAAGGTCAGTGAAGAGATGACGG | 1.36 |

tested on: RARb:RXRa (NR concentration 270 nM, RXRa partner concentration 90 nM); assay: as above
Outline: as §1

| Sequence | PBM binding z-score |
| --- | --- |
| CCAACTAGGTCAGAACAGGACAGTGAAGGATGAT | 2.98 |
| CATACAGGGTCAGCTAGGCCAGAGAAGGGACGGC | 4.16 |
| TGAATGACGTTATAAGATCAGGGAACGTTGCAAA | -0.286 |
| ATCTCTCGGTAACCAAGTTCAGTGAATGCCGAAC | 0.997 |
| CCTAGCAGGCCAATCTGGGTCACCCAAGGCTTGA | 1.62 |
| GCTTGTCGATCAAGGTTAAGAAAGACTAAGCTAA | 0.682 |
| ATATGTAGGTTAAGGGTCACTCAGGTTGGTTCGC | 3.95 |
| GCTGCTAGGTTAGGTTGGTCAGCTAACGGGTACG | 0.767 |
| ATCGAAAGGTCGACGAGGTGAGTGTACACCGTTT | 3.89 |
| CAAACTAGGTCACGAAAGGTCAAGGTCGAATGAC | 5.62 |
| TAGCCTAGGTCAGATGGGGCCAGTATACGCTATA | 3.42 |
| ATCGCAAGGTCGTGAGGTGAGTATACAGAAAGGC | 2.67 |
| TAGCATAGGTCATGGGCCAGTATACCACGCGAAC | 4.41 |
| TCTGCTAGGTCAGCTGGTCAGCTAACGAGCTGCC | 3.64 |
| GCTGTTAGGTCAGGTTGGTCAGCTAACGGGTACG | 3.49 |
| TCGGCTAGGTCAGTTGGTCAGCTAACGAGCTGCC | 3.52 |
| CCCATTAGTTGACCATAAGGGCAACCGAAGCTCG | 1.7 |
| TAGCTTAGGTCATTGGGCCAGTATAGTACGCATC | 3.72 |
| CCTTACGGGGCACTGACAGGTTATAGCATTTGGA | 1.03 |
| TCGAGTAGGTTACCGATGGGGCATTCAGCTTTCT | 0.88 |

| Sequence | PBM binding z-score |
| --- | --- |
| TCTATTAGTTGATTAGGGCATCCGAAACAGCGGA | 0.788 |
| TCTGCTAGGTCGGTTGGTCAGCTAACGAGCTGCC | 0.845 |
| CGAACTAGGTCAGAACATGACAGTGAAGGATGAT | 2.58 |
| TTACCAAGGTGAGCCGAGGTCGTTGATCCAACTC | 1.99 |
| CAAACTAGGTCACCGGAAGGTCAACGTCCGCATG | 5.38 |
| CCTACTGGGCCACGAAAAGTCATTGATTCAGTGA | 0.629 |
| AATACAGGGTCATCGTAGACCAGAGTACGCACAG | 4.3 |
| CCTTACGGGTCACTCCAGGCTATAGCATCGGAGT | 3.51 |
| CCACACAGGTGAAAGGTAACTCAGTCTGGTACGC | 1.38 |
| TCCGACAGGTGAAGGTAACTCAGGTACGCAGTCG | 0.858 |
| ATCGATAGGTCGACGAGGTGAGTATACACCGTTT | 1.65 |
| TAGCCTAGGTCATGCAGGCCAGTATAGTGTCGGC | 3.66 |
| CGTCCAACGTCAGAGAGGTCAGTGAATGCCGAGT | 2.92 |
| CCCTACGGGTCACTGACAGGTTATAGCATTTGGA | 4.02 |
| AGAATGAGGTTACCAAACATCAGGGAAACGCTTG | 1.82 |
| CCTACTGGGCCATTCAGAGGTGATTGATCATATG | 0.622 |
| CCTACCAGGCCAGGGTCACTCAAGCATTTCGCTT | 2.65 |
| CGAACTAGGTCATCCAGGACAATGAATACATTGA | 3.87 |
| ACTAGTTGGTGAGCTGAGGTCACACACAATTCGG | 2.98 |
| CGTCCAAGCTCAAAGGTCAGTGAAGAGATGACGG | 4.48 |
